# Reference: PubChem BioAssay
# Experiment: small-molecule microarray binders of probe aLefty2, primary screen, biochemical, biotinylated probe, 635/667 nm fluorescence (AID 1094);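 further: score merges spot fluorescence near 667 nm with spot signal-to-noise ratio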
# Conditions: higher = more signal
row,SMILES,composite z-score
1,COc1ccc(NC(=O)O[C@H]2[C@H](OC(=O)c3cc4ccccc4[nH]3)[C@@H](OC(=O)c3cc4ccccc4[nH]3)[C@@H](OC)O[C@@H]2CO)cc1,-0.007
2,C=C(CCCC)C(=O)CC[C@H](OC(=O)c1cccnc1)c1ccc(OCCO)cc1,-0.0547
3,C=CCN1C(=O)[C@]2(Cc3ccccc3)N=C(c3ccc(OCCCO)cc3)O[C@@H]2c2ccccc21,0.295
4,CC(=O)NCCCC[C@@H]1NC(=O)[C@H]2C[C@@H](C(=O)NCCCCCNC(=O)CS)[C@@H](c3ccc(O)cc3)N2C1=O,-0.0727
5,C=CCC(OC(C)=O)[C@@H]1[C@@H](N(Cc2cc3ccccc3o2)C(=O)Cc2ccc(OC)cc2)c2cc(OCCCO)ccc2N1C(=O)c1ccc2ccccc2c1 (stereo not given in full),-0.0097
6,CC(c1ccccc1)C(O)C1C=CC2C(=O)N(c3ccccc3)C(=O)C2N1Nc1ccccc1 (stereo not given),0.0008
7,COc1ccc([C@H]2C[C@H]3C(Br)=C[C@@]2(CO)C(=O)[C@]32CO2)cc1,0.0395
8,COCCOC(=O)N1C(=O)[C@@]2(c3cc(C#CCCO)ccc31)[C@H](c1ccc(OCCO)cc1)N1[C@H](c3ccccc3)[C@H](c3ccccc3)OC(=O)[C@H]1[C@@H]2C(N)=O,-0.0383
9,CCCCN1CC=CC23O[C@@H]4/C=C\CCCOC(=O)C4[C@H]2C(=O)N(CCCCCO)[C@@H]3C1=O (stereo not given in full),-0.188
10,NCCCCCCNC(=O)[C@H]1C[C@H]2C(=O)N[C@@H](Cc3ccccc3)C(=O)N2[C@H]1c1cccc(OCCO)c1,0.255
11,COc1ccc([Si](C)(C)[C@@H]2[C@@H](CCn3cc(CCO)nn3)O[C@]3(C(=O)N(Cc4cccc(N5C(=O)c6cccc7cccc5c67)c4)c4ccccc43)[C@H]2C)cc1,-0.0956
12,CC(=O)Nc1cc(Br)ccc1C(=O)NCc1ccccc1,-0.0778
13,CCCCCN1CC=CC23O[C@@H]4C=CCOC(=O)[C@@H]4[C@H]2C(=O)N(C(C)CO)[C@@H]3C1=O (stereo not given in full),-0.174
14,CCOC(=O)C1=C[C@@H](C(C)C)N(S(=O)(=O)c2ccc(C)cc2)[C@H]1c1ccccc1F,0.142
15,CS(=O)(=O)CCOC(=O)C1=CC(CCCO)=CC(C2CC2)N(Cc2cc3c(cc2Br)OCO3)C=C1C(=O)OCCS(C)(=O)=O (stereo not given),0.0723
16,Cc1c(NC(=O)/C(C#N)=C/c2cccc([N+](=O)[O-])c2)c(=O)n(-c2ccccc2)n1C,-0.26
17,C=CCN1Cc2ccccc2[C@@H]2OC(c3ccc(OCCCO)cc3)=N[C@]2(CCS(=O)(=O)c2ccccc2)C1=O,0.0642
18,C=CCNC(=O)[C@@H]1[C@H]2C(=O)O[C@H](c3ccccc3)[C@H](c3ccccc3)N2[C@H](c2ccc(OCCO)cc2)[C@@]12C(=O)N(C(=O)OCCOC)c1ccc(C#CCC(C(=O)OC)C(=O)OC)cc12,0.0398

row,SMILES,composite z-score
1,CN1C(=O)C2C=CC(C(O)C=Cc3ccc([N+](=O)[O-])cc3)N(Nc3ccccc3)C2C1=O (stereo not given),0.0849
2,COCCOC(=O)N1C(=O)[C@@]2(c3cc(C#CC4=CCCCC4)ccc31)[C@H](c1ccc(OCCO)cc1)N1[C@H](c3ccccc3)[C@H](c3ccccc3)OC(=O)[C@H]1[C@@H]2C(=O)N1CCc2cc(OC)c(OC)cc2C1,0.034
3,CC(C)CN1C(=O)[C@@]2(c3ccc([N+](=O)[O-])cc3)CC(=O)N(C3CCCCC3)[C@@H]2c2ccc(CO)cc21,-0.113
4,C#CCN1[C@H](/C=C/C2CC2)[C@H](Cc2ccccc2)OC(=O)[C@@H]1Cc1ccccc1,-0.102
5,COc1ccccc1CN1C(=O)c2ccccc2[C@@]2(Cc3ccccc3N(CCCN(C)C)C2=O)[C@@H]1c1ccc(CO)cc1,-0.247
6,COC(=O)[C@@]1(CCC(=O)OC(C)(C)C)N=C(c2ccc(OCCCO)cc2)O[C@H]1c1ccccc1,0.0478
7,O=C(O)[C@@]1(CCS(=O)(=O)c2ccccc2)N=C(c2ccc(OCCCO)cc2)O[C@H]1c1ccccc1,0.16
8,C=CCN(Cc1ccccc1)C(=O)C(c1cccs1)N(C(=O)/C=C\C(=O)O)c1ccc(CCOCCO)cc1 (stereo not given),-0.209
9,CC(C)NC(=O)[C@@H]1c2ccccc2C(=O)N(C(C)C)[C@H]1c1ccc(CO)cc1,-0.0478
10,C=CCC(OC(C)=O)[C@@H]1[C@@H](N(Cc2ccc(-c3cccc(C(F)(F)F)c3)o2)C(=O)c2cccc3ccccc23)c2cc(OCCCO)ccc2N1C(=O)Cc1ccc2ccccc2c1 (stereo not given in full),-0.106
11,COc1ccc([Si](C)(C)[C@@H]2[C@@H](CCn3cc([C@H](O)c4ccccc4)nn3)O[C@]3(C(=O)N(Cc4cccc(N5CCC5=O)c4)c4ccccc43)[C@H]2C)cc1,-0.0956
12,O=C(NCCN1CCOCC1)[C@@H]1c2ccccc2C(=O)N(Cc2cc(C(F)(F)F)cc(C(F)(F)F)c2)[C@H]1c1ccc(CO)cc1,-0.0856
13,C=C(CCCC)/C(=C/C[C@H](OC(C)=O)c1ccccc1OCCO)c1cnc2ccccc2c1,-0.235
14,COC(=O)[C@@]1(Cc2ccc(OC)cc2)[C@H]2c3cc(C(=O)N4CCCC4)n(CCc4ccc(O)c(O)c4)c3C[C@H]2CN1C(=O)c1ccccc1,0.491
15,Cc1ccc(S[C@]2(C(=O)NCC(C)C)CC(=O)N(Cc3cc(C(F)(F)F)cc(C(F)(F)F)c3)[C@@H]2c2ccc(CO)cc2)cc1,0.522
16,O=C(NC1CC1)[C@@H]1c2ccccc2C(=O)N(C2Cc3ccccc3C2)[C@H]1c1ccc(CO)cc1,-0.0441
17,O=C1OCCC=C[C@H]2OC34C=CCN(CCN5CCOCC5)C(=O)[C@H]3N(CCCCCO)C(=O)[C@@H]4C12 (stereo not given in full),-0.138
